Data from PubChem BioAssay (NCATS).
Records with an inconclusive call do not appear. Where a call stands in place of a potency, no number is given. Activity calls are given as the source filed them. The call rests on the fitted dose curve; in most records, active means well fitted cell-killing curve with a large enough effect; inconclusive means small, poorly fitted or top-dose-only effect; inactive means flat fitted curve, though single readings scatter.

Assay: Cell Viability - LYMP1-002 - Assay at 16 hr (AID 948)
Conditions: LYMP1-002 lymphoblastoid cell viability; series mostly up to 92.2 µM
Description: NIH Chemical Genomics Center [NCGC]
NIH Molecular Libraries Screening Centers Network [MLSCN]
National Institutes of Environmental Health Sciences [NIEHS]
National Toxicology Program [NTP]
We have developed a 1536-well cell-based assay for quantitative high throughput screening (qHTS) against a number of cell lines to determine in vitro cytotoxicity of small molecules. This particular assay uses a human lymphoblastoid cell line (LYMP1-002) purchased from Coriell Institute for Medical Research.
NCGC Assay Protocol Summary:
The CellTiter-Glo luminescent cell viability assay (Promega) is a homogeneous method to measure the number of viable cells in culture. The end point readout of this assay is based on quantitation of intracellular ATP, an indicator of metabolic activity, using the luciferase reaction. Luciferase catalyzes the oxidation of beetle Luciferin to oxyluciferin and light in the presence of ATP. The luminescent signal is proportional to amount of ATP present.
Using the CellTiter-Glo luminescent cell viability assay, the amount of cellular ATP was measured in the lymphoblastoid cell line with complete culture medium following compound treatment for 16 hours. The assay was performed in opaque white Kalypsys 1536-well plates. In the screen, tetraoctylammonium bromide was used as positive control. Library compounds were measured for their ability to cause acute toxicity in the cell line, as reflected by a decrease in intracellular ATP levels, in a concentration-dependent manner. […] AC50 values were determined from concentration-response data modeled with the standard Hill equation.
qHTS protocol for CellTiter Glo lymphoblastoid cellular assay
[Step] [Parameter] [Value] [Description]
1. Reagent; 5 uL; 2500 lymphoblastoid cells/well
2. Time; 5 hr; 37 C incubation
4. Controls; 23 nL; Tetraoctylammonium bromide 6.4pM to 92 uM
5. Time; 16 hr; 37 C incubation
6. Reagent; 5 uL; CellTiter Glo reagent
7. Time; 30 min; Room Temperature
8. Detection; Luminescence; Viewlux plate reader
Keywords: cell viability, cytotoxicity, lymphoblastoid cell line, luminescence, NTPHTS, NTPHTS_NCGC, NIEHS, DSSTox, MLSMR, MLSCN, NIH Roadmap, qHTS, NCGC
Potency means the concentration at half of the fitted maximal effect.

SMILES | Potency
CC(=O)OC/C=C(C)/C=C/C=C(C)/C=C/C1=C(C)CCCC1(C)C | inactive
OCc1c[nH]c2ccccc12 | inactive
Nc1c2ccccc2nc2ccccc12 | 15.8 µM (active)
C1=CC2C3C=CC(C3)C2C1 (stereo not given) | inactive
O=C(c1ccccc1)c1ccccc1 | inactive
Brc1ccccc1-c1ccccc1 | inactive
COc1cc(C=O)ccc1O | inactive
c1ccc2occc2c1 | inactive
Nc1cccc2c(N)cccc12 | inactive
CCCCC(CC)COC(=O)c1ccccc1C(=O)O (stereo not given) | inactive
Nc1ccc(O)cc1 | 50.1 µM (active)
Oc1ccccc1 | inactive
CC(C)C(C)(C)C(C)(C)C(C)(C)S | inactive
CCCCCCCCCCCCCCCC[n+]1ccccc1 | 25.1 µM (active)
CC(C)(c1ccc(O)cc1)c1ccc(O)cc1 | inactive
O=C(NO)c1ccccc1 | inactive
CCCC(=O)c1cc(O)c(O)cc1O | inactive
Cc1cc(C(C)(C)C)c(O)c(C(C)(C)C)c1 | inactive
O=C(Oc1ccccc1)c1ccccc1O | inactive
Cc1ccc(O)cc1 | inactive
